Each structure is given as a SMILES string. Out of some 350,000 compounds screened, about 1,300 (0.37%) were called active. The entries come from a sample that favours actives as a whole. Unmarked numbers belong to inactive results.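 The calls were made as follows: active = mean added fluorescence quench of at least 8% versus neutral control, with both replicates also reaching 8%; inconclusive = only one of the mean or replicate conditions met; inactive = mean below 8% and not both replicates reaching 8%.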

From PubChem BioAssay AID720511 (Broad Institute, 2013) come the findings set out here.

The nature of the experiment: F508del CFTR correction, initial screen, CFBE line, single point (AID 720511).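 Also: cells transiently co-express mutant CFTR-F508del with the halide-sensitive YFP; corrector assay measuring rescue of mutant channel to the surface after 24 h compound exposure.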 As to conditions: CFBE cells, YFP halide quenching, at 7.58 µM, active compounds read high, % fluorescence drop versus neutral controls, stimulated with forskolin plus potentiator P3.
In the case of `Cc1ccc(S(=O)(=O)Nc2ccc3c(c2)C(=O)N([C@@H](C)CO)C[C@@H](C)[C@H](CN(C)Cc2ccncc2)O3)cc1`, the activity (quench increase) is -0.494%. The result for `C[C@@H]1CCCCO[C@H](CN(C)Cc2ccc(Cl)c(Cl)c2)[C@@H](C)CN([C@@H](C)CO)C(=O)c2cc(NC(=O)Nc3ccccc3)ccc2O1` reads 0.025%; that for `COc1ccc(CNC(=O)COC(=O)c2ccc(C)c(S(=O)(=O)N3CCOCC3)c2)cc1OC`, -3.23%; that for `Cc1ccc(C(=O)OCC(=O)NCc2cc(C)c(O)c(C)c2)cc1S(=O)(=O)N1CCCCC1`, 9.62% (active). The result for `Cc1ccc(C(=O)OCC(=O)N2CC(C)CC(C)C2)cc1S(=O)(=O)N1CCCCC1` (stereo not drawn) reads 0.347%; that for `Cc1cc(C)c(C#N)c(Nc2cccc(Br)c2)n1`, -5.44%.

On to `Cc1cc(Nc2ccc(Br)cc2)nc2ccccc12`, for which the activity (quench increase) is 10.3% (active).

For `C[C@H]1CN([C@@H](C)CO)C(=O)c2ccccc2-c2ccccc2CO[C@@H]1CN(C)C(=O)CCN(C)C`, the activity (quench increase) is -0.09%. In the case of `O=C(Nc1ccc(F)cc1)N[C@H]1CC[C@H](CCn2cc(C3(O)CCCC3)nn2)O[C@@H]1CO`, the activity (quench increase) was 0.048%.

As to `CC(C)c1cc(C(=O)NC2CCCCCC2)c2ccccc2n1`, the activity (quench increase) was 0.503%. For `Cc1nc(/N=C(\N)NC(=O)NC2CCCCC2)nc2ccccc12` the value was 12.3% (active); for `O=C(NNC(=O)C(O)c1ccccc1)NC1CCCCC1` (stereo not drawn), -1.37%. For `CNC[C@H]1OCCCC[C@@H](C)Oc2ccc(NC(=O)Cc3ccccc3)cc2C(=O)N([C@H](C)CO)C[C@@H]1C` the value was -0.325%; for `CCCNC(=O)N(C)C[C@@H]1Oc2ncc(-c3cccc(C#N)c3)cc2C(=O)N([C@@H](C)CO)C[C@@H]1C`, 0.957%. For `O=C(c1cnccn1)N1CC[C@@H]2[C@H](CO)Nc3ccc(-c4cccc(F)c4)cc3[C@@H]21` the value was 2.08%; for `CCNC(=O)C1CCCN(C(=O)c2cc(F)ccc2C)CC1` (stereo not drawn), 10% (active).

Turning to `CCNC(=O)C1CCCN(C(=O)c2ccc(OC)cc2OC)CC1` (stereo not drawn), the activity (quench increase) was -1.31%.

Turning to `CCOC(=O)C1CCCN(C(=O)c2ccc(C)c(F)c2)CC1` (stereo not drawn), the activity (quench increase) was 0.23%.

In the case of `CCCNC(=O)N1[C@H](CO)[C@@H]2c3ccccc3N(C(=O)C3CCOCC3)C[C@@H]21`, the activity (quench increase) is 2.24%. `COc1ccc(NC(=O)N(C)C[C@@H]2OCCCC[C@@H](C)Oc3ccc(NS(=O)(=O)c4cn(C)cn4)cc3C(=O)N([C@@H](C)CO)C[C@H]2C)cc1`: the activity (quench increase) is 0.433%.

Take `Cn1cc(C(=O)c2ccc(Cl)cc2Cl)cc1C(=O)NN`: the activity (quench increase) is -2.38%. For `CC(C)(C)NC(=O)NC(=O)COC(=O)Cc1ccc(Cl)cc1Cl` the value was 1.27%; for `CC(C)(C)c1cc(C(=O)NN)n(Cc2ccc(Cl)cc2Cl)n1`, 8.63% (active). The result for `C[C@H]1CN([C@@H](C)CO)C(=O)c2cc(C#CC(C)(C)O)cnc2O[C@H]1CN(C)C(=O)CC1CC1` reads 0.266%; that for `C[C@@H]1CN([C@H](C)CO)C(=O)Cc2cc(NC(=O)Nc3ccccc3)ccc2O[C@H]1CN(C)Cc1ccc(Cl)c(Cl)c1`, -0.242%. Turning to `CC(=O)NC[C@H]1[C@@H](c2ccc(C#CC(C)C)cc2)[C@@H](CO)N1Cc1ccccn1`, the activity (quench increase) was -0.601%. As for `C[C@@H](NC(=O)[C@@H]1[C@@H](CO)[C@@H]2Cn3c(ccc(C4=CCCCC4)c3=O)[C@@H]2N1C)c1ccccc1`, the activity (quench increase) is 1.82%.

As for `COc1cc(OC)cc(C(=O)NC(C(=O)N2CCC2)C(C)C)c1` (stereo not drawn), the activity (quench increase) was 1.12%. Turning to `COc1ccc2c(C)c(CCC(=O)NC3CC3)c(=O)oc2c1C`, the activity (quench increase) is 2.05%. For `O=C(Nc1ccc(OC(F)(F)F)cc1)c1ccc2c(c1)no[n+]2[O-]` the value was 14.5% (active); for `Nc1c(Cl)cc(S(N)(=O)=O)cc1S(N)(=O)=O`, -0.405%.

Turning to `COc1ccc(S(=O)(=O)Nc2ccc3c(c2)C(=O)N([C@@H](C)CO)C[C@@H](C)[C@H](CN(C)C(=O)Nc2ccc(C(F)(F)F)cc2)OCCCC[C@@H](C)O3)cc1`, the activity (quench increase) was -1.09%. As for `C[C@H](CO)N1C[C@H](C)[C@H](CN(C)Cc2ccc(C(F)(F)F)cc2)Oc2ccc(NS(C)(=O)=O)cc2C1=O`, the activity (quench increase) was 3.24%. On to `CCOc1ccc(NC(=O)CCNC(=O)c2ccc(Br)cc2)cc1`, for which the activity (quench increase) was -1.36%. Regarding `CO[C@@H]1CN(C)C(=O)c2ccc(NS(=O)(=O)c3cccc(Cl)c3)cc2OC[C@H](C)NC[C@H]1C`, the activity (quench increase) is -1.91%. The result for `CC(C)CC#Cc1cnc2c(c1)C(=O)N([C@@H](C)CO)C[C@H](C)[C@@H](CN(C)S(=O)(=O)c1cn(C)cn1)O2` reads 3.77%; that for `Cc1noc(C)c1S(=O)(=O)N(C)C[C@H]1Oc2c(NC(=O)c3cnccn3)cccc2C(=O)N([C@H](C)CO)C[C@H]1C`, -0.706%; that for `Cc1cccc(C(=O)OCC(=O)NC(C)C2CC3CCC2C3)c1O` (stereo not drawn), 25.6% (active). For `Cc1ccc(S(=O)(=O)Nc2cccc3c2O[C@@H](CN(C)S(=O)(=O)c2ccc(C)cc2)[C@H](C)CN([C@@H](C)CO)C3=O)cc1` the value was -1.75%. The result for `Cc1ccc(S(=O)(=O)Nc2ccc3c(c2)C(=O)N([C@@H](C)CO)C[C@@H](C)[C@H](CN(C)Cc2ccc(C(=O)O)cc2)O3)cc1` reads 5.34%; that for `Cc1cccc(C(=O)NCC(=O)OCC(=O)N(C)CC(=O)Nc2ccccc2Cl)c1`, 16.8% (active); that for `COc1ccc(S(=O)(=O)Nc2ccc3c(c2)C(=O)N([C@H](C)CO)C[C@H](C)[C@@H](CN(C)Cc2ccc(-c4ccccc4)cc2)O3)cc1`, 1.93%. Take `COc1ccc(OC)c(/C(C)=N\NC(=O)c2cc3cc(Cl)ccc3n2C)c1`: the activity (quench increase) is 14.1% (active).

With `Cc1ccc(S(=O)(=O)N[C@@H]2CC[C@H](CCn3cc(-c4cccc(F)c4)nn3)O[C@@H]2CO)cc1`, the activity (quench increase) is -2.65%. The result for `O=C(Cn1c(NCCO)nc2ccccc21)c1ccc(Cl)cc1Cl` reads 1.26%; that for `COc1ccc(-c2c(C)cc3oc(=O)cc(-c4ccccc4)c3c2C)cc1C=O`, 0.386%; that for `Cc1cccc(NS(=O)(=O)c2ccc(-c3cnc(C4CC4)o3)cc2)c1`, 10% (active). For `CCC(=O)N1C[C@@H](C)[C@@H](OC)CN(C)C(=O)c2ccc(NC(=O)Nc3ccccc3)cc2OC[C@H]1C` the value was -0.0305%. For `CCOc1c2ccc(C(=O)NCc3ccc(OC(F)(F)F)cc3)cc2nn1C` the value was 0.909%; for `CC(C)(C)[S@@](=O)N1Cc2cc(C(=O)N3CCOCC3)nc(-c3cccc(-c4ccc(C#N)cc4)c3)c2[C@H]1CCO`, 1.68%. In the case of `CCC(=O)N(C)C[C@H]1Oc2cc(C#CC3CC3)ccc2S(=O)(=O)N([C@@H](C)CO)C[C@@H]1C`, the activity (quench increase) is -0.535%. For `Cc1ccc(NC(=O)CN(C)CC(=O)Nc2cccc(F)c2)cc1[N+](=O)[O-]` the value was 1.68%; for `O=C1CN(S(=O)(=O)Cc2ccccc2)C[C@@H]2[C@@H](c3ccc(C#Cc4cccc(F)c4)cc3)[C@@H](CO)N12`, 9.07% (active); for `C[C@H](NC(=O)C[C@@H]1C[C@@H]2c3cc(NS(=O)(=O)c4ccc(F)cc4)ccc3O[C@@H]2[C@@H](CO)O1)c1ccccc1`, 0.793%. The result for `Cc1cccc(N(C)C(=O)c2cc3c(=O)[nH]c4ccc(C)cc4c3s2)c1` reads 15.5% (active); that for `C[C@H](CO)N1C[C@H](C)[C@H](CN(C)C(=O)c2cccnc2)Oc2ncc(C3=CCCC3)cc2C1=O`, -0.608%. For `COc1ccccc1-n1c(CNC(=O)c2ccccc2)nnc1SCC(=O)Nc1nnc(C)s1` the value was 2.1%; for `C[C@@H]1CN([C@@H](C)CO)S(=O)(=O)c2ccc(C#Cc3ccccc3)cc2O[C@@H]1CN(C)C(=O)Nc1ccccc1`, 3.03%; for `CCCC(=O)Nc1ccc2c(c1)OC[C@H](C)N(S(=O)(=O)c1cn(C)cn1)C[C@@H](C)[C@H](OC)CN(C)C2=O`, -4.43%. With `CCS(=O)(=O)N1CCC2(CC1)CN[C@H](CO)c1c2c2ccc(OC)cc2n1C`, the activity (quench increase) was 0.371%. Take `CCC(=O)c1ccc(OCC(=O)OCC(=O)NC2CCCCCC2)cc1`: the activity (quench increase) is 5.07%. For the compound `COc1ccc(C#Cc2ccc3c(c2)O[C@@H](CN(C)C(=O)Nc2cccc(OC)c2)[C@H](C)CN([C@H](C)CO)S3(=O)=O)cc1`, the activity (quench increase) is 9.4% (active). On to `CN(c1ccc(O)cc1)c1nc(-c2cccnc2)cs1`, for which the activity (quench increase) is 3.59%.

For the compound `Cc1ccc(S(=O)(=O)Nc2ccc3c(c2)C(=O)N([C@@H](C)CO)C[C@@H](C)[C@H](CN(C)C(=O)NC(C)C)OCCCC[C@H](C)O3)cc1`, the activity (quench increase) is -0.752%. For `CN1C(=O)c2cccc3c(N)ccc(c23)C1=O` the value was 23.7% (active); for `CCC(=O)Nc1ccc2c(c1)C(=O)N(C)[C@@H]1CC[C@@H](CC(=O)NCc3ccccc3Cl)O[C@H]1CO2`, -0.213%; for `O=C1CN(S(=O)(=O)Cc2ccccc2)C[C@@H]2[C@@H](c3ccc(C#Cc4ccccc4)cc3)[C@@H](CO)N12`, 7.93%. For `O=C(NCCC1CCCCN1S(=O)(=O)c1cccs1)C(=O)Nc1ccc(F)cc1F` (stereo not drawn) the value was 8.8% (active); for `CCCC(=O)Nc1ccc2c(c1)C(=O)N(C)C[C@@H](OC)[C@H](C)CN(C(C)=O)[C@H](C)CO2`, -1.19%. The result for `CC(C)NC(=O)Nc1ccc2c(c1)C(=O)N([C@H](C)CO)C[C@H](C)[C@H](CN(C)C(=O)CCC(F)(F)F)OCCCC[C@H](C)O2` reads 0.243%; that for `Cc1noc(C)c1NC(=O)N(C)C[C@H]1OCCCC[C@@H](C)Oc2ccc(NC(=O)NC(C)C)cc2C(=O)N([C@H](C)CO)C[C@@H]1C`, 1.72%. With `COc1ccccc1C#Cc1ccc([C@@H]2[C@@H](CO)N(C(=O)C3CC3)[C@H]2C#N)cc1`, the activity (quench increase) is 2.81%. As for `Clc1ccc(Nc2ccc3ccccc3n2)cc1`, the activity (quench increase) was 9.55% (active).
